This note sets out measurements from PubChem BioAssay.

A number with no mark means an inactive call. For part of these data: Potency and affinity values are given separately. Activity calls are given as the source filed them. Unless noted, no rule for the calls is given here.

The nature of experiment [1]: antimalarial activity against Dd2 strain (AID 2302;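 active = growth inhibition above 50% at the single 2 µM test dose, taken to imply half-maximal potency below 2 µM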;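 also: 0% = DMSO untreated growth and 100% = chloroquine plus artemisinin killed control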). To be noted: P. falciparum Dd2 in RBCs, LDH growth readout, 72 h; at 2 µM; active compounds read high.
Experiment [2] can be described thus: HepG2 cytotoxicity, primary screen, cytotoxicity control for P. falciparum antimalarial project, cell-based, ATP luminescence (AID 2303;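 active = inhibition above 50%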;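 also: 0% = DMSO wells and 100% = digitonin-killed cells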). To be noted: HepG2 viability, 24-48 h, at 10 µM, active compounds read high.
The target of experiment [3] is L-lactate dehydrogenase (Plasmodium falciparum (isolate CDC / Honduras)) (UniProt Q27743). Nature of the experiment: PfLDH activity inhibition – cell lysate, 3D7 strain, counter-screen for P. falciparum growth inhibition project (AID 2304).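 Also: 0% = vehicle and 100% = reference inhibitor.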 To be noted: P. falciparum 3D7 crude extract, LDH APAD/NBT absorbance; at 2 µM; active compounds read high.
Experiment [4] is described as follows: inhibition of 3D7 malaria parasite growth – strain 3D7 (AID 2306).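 Also: 0% = DMSO wells and 100% = chloroquine plus artemisinin control wells.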 Particulars: P. falciparum 3D7 erythrocytic growth, LDH absorbance, 72 h; at 2 µM; active compounds read high.
Experiment [5] has as its target Calcium-dependent protein kinase 1 (Plasmodium falciparum (isolate 3D7)) (UniProt P62344). In words: PfCDPK1 kinase inhibitors, biochemical, TCAMS library (AID 1159585; cut-off not given, nearly all actives have IC50 up to about 0.98 µM;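 also: inhibitors leave more ATP so luminescence rises with inhibition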). To be noted: recombinant PfCDPK1, Kinase-Glo ATP depletion luminescence.
The target in experiment [6] is Plasmodium falciparum protein kinase 6 (PK6, PF3D7_1337100) (UniProt Q8IDW1). Nature of the experiment: PfPK6 kinase inhibitors, biochemical, TCAMS library (AID 1159586). To be noted: recombinant PfPK6, Kinase-Glo ATP depletion luminescence.
The target of experiment [7] is Protein kinase 7 (PK7), Plasmodium falciparum 3D7 (PF3D7_0213400) (UniProt Q7YTF7). Nature of the experiment: inhibition of Plasmodium PK7 catalytic activity – biochemical, TCAMS antimalarial set, Kinase-Glo luminescence (AID 1159587). To be noted: recombinant PfPK7, Kinase-Glo ATP depletion luminescence.
The target in experiment [8] is Calcium-dependent protein kinase 4 (Plasmodium falciparum (isolate 3D7)) (UniProt Q8IBS5). In words: PfCDPK4 kinase inhibitors, biochemical, TCAMS library (AID 1159588; cut-off not given, nearly all actives have IC50 up to about 0.91 µM). Particulars: recombinant PfCDPK4, Kinase-Glo ATP depletion luminescence.
Chain of Calcium-dependent protein kinase 4 (Plasmodium falciparum (isolate 3D7)) (Q8IBS5 whole entry, looked up): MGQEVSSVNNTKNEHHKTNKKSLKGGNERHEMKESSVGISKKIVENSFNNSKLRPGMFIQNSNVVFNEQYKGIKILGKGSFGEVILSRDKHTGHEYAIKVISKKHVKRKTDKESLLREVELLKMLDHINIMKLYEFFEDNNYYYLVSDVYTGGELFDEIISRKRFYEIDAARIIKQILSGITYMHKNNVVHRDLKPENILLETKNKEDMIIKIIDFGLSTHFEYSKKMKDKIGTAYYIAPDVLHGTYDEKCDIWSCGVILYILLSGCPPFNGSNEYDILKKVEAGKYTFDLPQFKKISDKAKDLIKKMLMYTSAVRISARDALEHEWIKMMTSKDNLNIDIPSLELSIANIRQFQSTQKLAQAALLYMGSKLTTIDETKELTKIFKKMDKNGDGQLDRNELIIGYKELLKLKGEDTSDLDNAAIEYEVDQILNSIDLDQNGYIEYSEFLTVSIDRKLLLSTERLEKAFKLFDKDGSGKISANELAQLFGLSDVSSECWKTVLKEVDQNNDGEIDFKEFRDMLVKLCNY

Chain of Protein kinase 7 (PK7), Plasmodium falciparum 3D7 (PF3D7_0213400) (Q7YTF7 1-343): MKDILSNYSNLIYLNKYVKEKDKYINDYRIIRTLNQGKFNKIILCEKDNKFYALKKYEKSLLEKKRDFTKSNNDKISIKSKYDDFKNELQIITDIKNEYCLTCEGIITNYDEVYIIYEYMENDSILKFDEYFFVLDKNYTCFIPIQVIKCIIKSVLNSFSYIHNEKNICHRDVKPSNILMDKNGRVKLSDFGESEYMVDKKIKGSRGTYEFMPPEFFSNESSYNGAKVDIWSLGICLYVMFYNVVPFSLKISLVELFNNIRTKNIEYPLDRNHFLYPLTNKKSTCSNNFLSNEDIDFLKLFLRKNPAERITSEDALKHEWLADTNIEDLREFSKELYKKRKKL
Chain of Plasmodium falciparum protein kinase 6 (PK6, PF3D7_1337100) (Q8IDW1 1-305): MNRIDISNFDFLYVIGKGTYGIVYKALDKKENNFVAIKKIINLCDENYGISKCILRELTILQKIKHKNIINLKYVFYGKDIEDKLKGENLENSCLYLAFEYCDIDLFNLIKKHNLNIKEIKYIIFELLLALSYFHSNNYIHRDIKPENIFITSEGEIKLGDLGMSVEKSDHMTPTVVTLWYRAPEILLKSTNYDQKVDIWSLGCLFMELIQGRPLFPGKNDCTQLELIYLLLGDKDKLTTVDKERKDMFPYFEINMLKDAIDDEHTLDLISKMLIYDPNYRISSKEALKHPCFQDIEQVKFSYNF
Chain of Calcium-dependent protein kinase 1 (Plasmodium falciparum (isolate 3D7)) (P62344 whole entry, looked up): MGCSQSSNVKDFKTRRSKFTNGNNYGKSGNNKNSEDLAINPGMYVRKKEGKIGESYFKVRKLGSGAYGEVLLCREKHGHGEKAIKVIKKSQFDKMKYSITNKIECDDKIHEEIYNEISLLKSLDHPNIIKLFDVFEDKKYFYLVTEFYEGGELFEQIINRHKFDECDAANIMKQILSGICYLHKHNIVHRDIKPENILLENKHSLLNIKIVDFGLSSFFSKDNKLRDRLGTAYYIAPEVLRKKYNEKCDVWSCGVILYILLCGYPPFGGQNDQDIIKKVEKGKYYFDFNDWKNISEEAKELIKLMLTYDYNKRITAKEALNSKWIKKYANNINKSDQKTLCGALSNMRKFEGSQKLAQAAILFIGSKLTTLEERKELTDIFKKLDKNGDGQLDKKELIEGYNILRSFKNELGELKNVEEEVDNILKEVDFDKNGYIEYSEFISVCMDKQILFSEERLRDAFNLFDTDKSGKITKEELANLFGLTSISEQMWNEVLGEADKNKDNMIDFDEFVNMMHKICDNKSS
Chain of L-lactate dehydrogenase (Plasmodium falciparum (isolate CDC / Honduras)) (Q27743 whole entry, looked up): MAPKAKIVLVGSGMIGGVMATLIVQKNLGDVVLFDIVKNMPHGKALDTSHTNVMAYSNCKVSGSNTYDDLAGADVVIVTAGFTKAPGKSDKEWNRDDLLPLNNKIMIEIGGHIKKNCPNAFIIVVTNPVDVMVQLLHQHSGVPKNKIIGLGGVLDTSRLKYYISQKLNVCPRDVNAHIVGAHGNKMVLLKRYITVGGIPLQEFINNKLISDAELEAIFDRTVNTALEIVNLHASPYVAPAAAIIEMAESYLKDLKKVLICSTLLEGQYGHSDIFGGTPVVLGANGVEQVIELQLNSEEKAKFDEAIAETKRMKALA

On to `O=C(Nc1cccc(-c2csc(-c3nc4ccccc4[nH]3)c2)c1)c1ccoc1`, for which the growth inhibition is 67% (active) in experiment [1] and 96% (active) in experiment [4]. The values for the inhibition in experiment [2] and in experiment [3] were 36% and 1%, respectively. Besides, the result in experiment [5], in experiment [6], in experiment [7] and in experiment [8] was inactive.
Consider `c1ccc(-c2cc(NCc3cccc4ccccc34)c3[nH]ncc3n2)cc1`, for which the results for the growth inhibition in experiment [1] and in experiment [4] were 5% and 93% (active), respectively. In addition, the inhibition in experiment [2] was 7%; in experiment [3] it was -8%. Besides, the result in experiment [5], in experiment [6], in experiment [7] and in experiment [8] was inactive.
With `Oc1ccc(CCNc2nc(N/N=C/C=C/c3ccc(Cl)cc3)nc(N3CCNCC3)n2)cc1`, the results for the growth inhibition in experiment [1] and in experiment [4] were 52% (active) and 98% (active), respectively. For the same compound, the inhibition in experiment [2] was 17%; in experiment [3] it was 2%. Also, the outcome in experiment [5], in experiment [6], in experiment [7] and in experiment [8] was inactive.
As to `O=C(c1ccc(-c2ccc(-c3nc4ccc(C(F)(F)F)cc4[nH]3)s2)cc1)N1CCCCC1CN1CCC(O)C1` (centres undefined), the growth inhibition in experiment [1] was 80% (active); in experiment [4], 92% (active). Further, the inhibition in experiment [2] is 90% (active); in experiment [3] it was 3%. Also, the result in experiment [5], in experiment [6], in experiment [7] and in experiment [8] was inactive.
In the case of `CCNc1cc(C)nc(Nc2ccc(F)cc2)n1`, the growth inhibition in experiment [1] was 57% (active); in experiment [4], 101% (active). The inhibition in experiment [2] is 1%; in experiment [3], -7%. Moreover, the result in experiment [5], in experiment [6], in experiment [7] and in experiment [8] was inactive.
As for `Cc1noc(C)c1-c1ccc2c(Nc3ccc(C(F)(F)F)cc3)c(C(N)=O)cnc2c1`, the growth inhibition was 95% (active) in experiment [1] and 100% (active) in experiment [4]. The results for the inhibition in experiment [2] and in experiment [3] were 1% and 6%, respectively. The outcome in experiment [5], in experiment [6], in experiment [7] and in experiment [8] was inactive.
As for `CN(C)CCN(C)Cc1ccc(-c2ccc3c(Nc4ccc(F)cc4Cl)ccnc3c2)o1`, the growth inhibition was 100% (active) in experiment [1] and 101% (active) in experiment [4]. In addition, the inhibition in experiment [2] is 31%; in experiment [3] it was 5%. Also, the result in experiment [5], in experiment [6], in experiment [7] and in experiment [8] was inactive.
Take `COc1ccc(C(C(=O)NC2CCN(C[C@H](O)c3ccnc4ccc(OC)cc34)CC2)N2CCN(c3ccc(F)cc3)CC2)cc1` (some centres undefined): the growth inhibition in experiment [1] is 86% (active); in experiment [4] it was 97% (active). The values for the inhibition in experiment [2] and in experiment [3] were 16% and -6%, respectively. Further, the outcome in experiment [5], in experiment [6], in experiment [7] and in experiment [8] was inactive.
On to `Cc1cc(N[C@@H](CC(C)C)C(=O)Nc2ccccc2)nc(NCCc2ccccc2)n1`, for which the growth inhibition was 87% (active) in experiment [1] and 100% (active) in experiment [4]. The inhibition is -4% in experiment [2] and -1% in experiment [3]. Also, the outcome in experiment [5], in experiment [6], in experiment [7] and in experiment [8] was inactive.
`CCCC(CNCc1cccc(C)c1)CNc1cc(=O)c2ccccc2[nH]1` (centres undefined): the growth inhibition in experiment [1] is 89% (active); in experiment [4], 99% (active). Also, the inhibition in experiment [2] was -2%; in experiment [3], -7%. The result in experiment [5], in experiment [6], in experiment [7] and in experiment [8] was inactive.
Consider `O=C(/C=C/c1ccc(Cl)c(Cl)c1)NCCCCCCN1CCCN(C(=O)Nc2cc(Cl)cc(Cl)c2)CC1`, for which the results for the growth inhibition in experiment [1] and in experiment [4] were 2% and 98% (active), respectively. Moreover, the values for the inhibition in experiment [2] and in experiment [3] were 26% and -3%, respectively. Besides, the outcome in experiment [5], in experiment [6], in experiment [7] and in experiment [8] was inactive.
As for `O=C(Nc1ccc(NC2=NCCN2)cc1)c1ccc(C(=O)Nc2ccc(NC3=NCCN3)cc2)cc1`, the growth inhibition was 86% (active) in experiment [1] and 91% (active) in experiment [4]. Besides, the results for the inhibition in experiment [2] and in experiment [3] were 15% and -8%, respectively. The result in experiment [5], in experiment [6], in experiment [7] and in experiment [8] was inactive.
In the case of `Cc1cc(N(C)C2CCN(C)C2)nc(Nc2ccccc2Cl)n1` (centres undefined), the values for the growth inhibition in experiment [1] and in experiment [4] were 84% (active) and 100% (active), respectively. For the same compound, the inhibition was 1% in experiment [2] and -1% in experiment [3]. Besides, the outcome in experiment [5], in experiment [6], in experiment [7] and in experiment [8] was inactive.
As to `CCNc1cc(C(=O)N[C@@H](Cc2ccccc2)[C@H](O)CN[C@H]2C[C@@H]3CC[C@H]2C3)cc(N2CCCCS2(=O)=O)c1`, the growth inhibition in experiment [1] was 73% (active); in experiment [4], 99% (active). The inhibition was -4% in experiment [2] and 1% in experiment [3]. For the same compound, the outcome in experiment [5], in experiment [6], in experiment [7] and in experiment [8] was inactive.
As to `COc1cccc2c(Nc3ccccc3C)nc(Nc3ccccc3C)nc12`, the growth inhibition in experiment [1] is 36%; in experiment [4], 95% (active). Further, the inhibition was 9% in experiment [2] and 4% in experiment [3]. Besides, the outcome in experiment [5], in experiment [6], in experiment [7] and in experiment [8] was inactive.
For the compound `O=C(NCc1ccccc1)NC(CCCN1CCC(Oc2cccc(Cl)c2)CC1)c1ccc(Cl)c(Cl)c1` (centres undefined), the growth inhibition in experiment [1] is 57% (active); in experiment [4], 81% (active). For the same compound, the inhibition is 15% in experiment [2] and 4% in experiment [3]. Further, the result in experiment [5], in experiment [6], in experiment [7] and in experiment [8] was inactive.
In the case of `Cc1cccc2[nH]c(-c3cccc(-c4ccc(NC(=O)CC5NC(=O)c6ccccc65)cc4)c3)nc12` (centres undefined), the growth inhibition in experiment [1] was 67% (active); in experiment [4], 100% (active). Further, the inhibition was 30% in experiment [2] and -7% in experiment [3]. Also, the outcome in experiment [5], in experiment [6], in experiment [7] and in experiment [8] was inactive.
Regarding `Cc1noc(-c2ccccc2)c1NC(=O)NC1CCN(CCCCCNC(=O)/C=C/c2ccc(Cl)c(Cl)c2)CC1`, the growth inhibition in experiment [1] was -3%; in experiment [4] it was 93% (active). Besides, the inhibition in experiment [2] and in experiment [3] was -3% each time. Besides, the result in experiment [5], in experiment [6], in experiment [7] and in experiment [8] was inactive.
